# From PubChem BioAssay AID1159580 (chemical genetic matrix, 2015)
# “And” between values parts separate entries of the source, which are not always exact repeats. Equal values may be shown once. Hit rate of the full screen: of about 5,500 compounds, about 2,000 (36%) were called active. Roughly 18% stayed inconclusive and do not appear here. The list shows a part of the results. A number with no mark means an inactive call. Rule as the data show it: active = normalized growth mostly below about 0.91 (no sharp cut-off); inconclusive = no clear call, values can overlap the other calls; inactive = mostly above about 0.92.
# Assay: chemical genetic growth profiling, strain panel (AID 1159580);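 also: tested at 20 µM; growth read once vehicle control cultures reached saturation at 30 °C; 1 = growth at the plate median or of vehicle wells; lower values mean less growth of the strain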
# Details: S. cerevisiae deletion strains, growth OD
structure (smiles),measurement,setting,value
CCCCCCCCCc1ccc(O)cc1,normalized growth,"locus YAL013W, strain DEP1, hits give low values",0.118 (active)
same,normalized growth,"locus YAL021C, strain ccr4, hits give low values",0.0845 (active)
same,normalized growth,"locus YAL026C, strain drs2, hits give low values",0.0626 (active)
same,normalized growth,"locus YAL030W, strain snc1, hits give low values",0.0571 (active)
same,normalized growth,"locus YBL061C, strain skt5, hits give low values",0.0594 (active)
same,normalized growth,"locus YBR009C, strain hhf1, hits give low values",0.0563 (active)
same,normalized growth,"locus YBR021W, strain FUR4, hits give low values",0.215 (active)
same,normalized growth,"locus YBR023C, strain chs3, hits give low values",0.0626 (active)
same,normalized growth,"locus YBR171W, strain sec66, hits give low values",0.0781 (active)
same,normalized growth,"locus YBR229C, strain ROT2, hits give low values",0.144 (active)
same,normalized growth,"locus YBR231C, strain swc5, hits give low values",0.0635 (active)
same,normalized growth,"locus YBR279W, strain paf1, hits give low values",0.066 (active)
same,normalized growth,"locus YCL011C, strain gbp2, hits give low values",0.0546 (active)
same,normalized growth,"locus YCL016C, strain dcc1, hits give low values",0.0648 (active)
same,normalized growth,"locus YCL029C, strain bik1, hits give low values",0.617 (active)
same,normalized growth,"locus YCL061C, strain MRC1, hits give low values",0.0666 (active)
same,normalized growth,"locus YCL069W, strain vba3, hits give low values",0.0655 (active)
same,normalized growth,"locus YCR088W, strain abp1, hits give low values",0.0637 (active)
same,normalized growth,"locus YDL005C, strain med2, hits give low values",0.0719 (active)
same,normalized growth,"locus YDL035C, strain GPR1, hits give low values",0.0859 (active)
same,normalized growth,"locus YDL040C, strain nat1, hits give low values",0.0822 (active)
same,normalized growth,"locus YDL074C, strain BRE1, hits give low values",0.0981 (active)
same,normalized growth,"locus YDL101C, strain DUN1, hits give low values",0.1 (active)
same,normalized growth,"locus YDL134C, strain PPH21, hits give low values",0.0971 (active)
same,normalized growth,"locus YDL185W, strain tfp1, hits give low values",0.929
same,normalized growth,"locus YDL192W, strain arf1, hits give low values",0.411 (active)
same,normalized growth,"locus YDR001C, strain nth1, hits give low values",0.0685 (active)
same,normalized growth,"locus YDR069C, strain doa4, hits give low values",0.115 (active)
same,normalized growth,"locus YDR101C, strain arx1, hits give low values",0.721 (active)
same,normalized growth,"locus YDR137W, strain rgp1, hits give low values",0.101 (active)
same,normalized growth,"locus YDR150W, strain NUM1, hits give low values",0.529 (active)
same,normalized growth,"locus YDR159W, strain sac3, hits give low values",0.0748 (active)
same,normalized growth,"locus YDR162C, strain NBP2, hits give low values",0.102 (active)
same,normalized growth,"locus YDR195W, strain ref2",0.0909 (active)
same,normalized growth,"locus YDR297W, strain sur2, hits give low values",0.0579 (active)
same,normalized growth,"locus YDR318W, strain mcm21, hits give low values",0.58 (active)
same,normalized growth,"locus YDR334W, strain swr1, hits give low values",0.0683 (active)
same,normalized growth,"locus YDR335W, strain msn5, hits give low values",0.06 (active)
same,normalized growth,"locus YDR388W, hits give low values",0.678 (active)
same,normalized growth,"locus YDR392W, strain spt3, hits give low values",0.0671 (active)
same,normalized growth,"locus YDR502C, strain sam2, hits give low values",0.8 (active)
same,normalized growth,"locus YEL003W, strain gim4, hits give low values",0.0581 (active)
same,normalized growth,"locus YEL037C, strain rad23, hits give low values",0.0885 (active)
same,normalized growth,"locus YEL061C, strain CIN8 (second series), hits give low values",0.059 (active)
same,normalized growth,"locus YEL061C, strain CIN8, hits give low values",0.131 (active)
same,normalized growth,"locus YER015W, strain faa2, hits give low values",0.0639 (active)
same,normalized growth,"locus YER016W, strain bim1, hits give low values",0.0583 (active)
same,normalized growth,"locus YER110C, hits give low values",0.603 (active)
same,normalized growth,"locus YER111C, strain swi4, hits give low values",0.0713 (active)
same,normalized growth,"locus YER155C, strain BEM2 (second series), hits give low values",0.504 (active)
same,normalized growth,"locus YER155C, strain BEM2, hits give low values",0.101 (active)
same,normalized growth,"locus YER167W, strain BCK2, hits give low values",0.117 (active)
same,normalized growth,"locus YFR010W, strain ubp6, hits give low values",0.0798 (active)
same,normalized growth,"locus YGL078C, strain dbp3, hits give low values",0.885 (active)
same,normalized growth,"locus YGL086W, strain mad1, hits give low values",0.697 (active)
same,normalized growth,"locus YGL167C, strain pmr1, hits give low values",0.0729 (active)
same,normalized growth,"locus YGL173C, strain kem1, hits give low values",0.0956 (active)
same,normalized growth,"locus YGL227W, strain vid30, hits give low values",0.0725 (active)
same,normalized growth,"locus YGL240W, strain doc1, hits give low values",0.157 (active)
same,normalized growth,"locus YGL248W, strain PDE1, hits give low values",0.181 (active)
same,normalized growth,"locus YGL253W, strain hxk2, hits give low values",0.0662 (active)
same,normalized growth,"locus YGR078C, strain PAC10, hits give low values",0.174 (active)
same,normalized growth,"locus YGR135W, strain pre9, hits give low values",0.842 (active)
same,normalized growth,"locus YGR229C, strain SMI1, hits give low values",0.0784 (active)
same,normalized growth,"locus YGR252W, strain gcn5, hits give low values",0.518 (active)
same,normalized growth,"locus YHR013C, strain ard1, hits give low values",0.102 (active)
same,normalized growth,"locus YHR027C, strain rpn1, hits give low values",0.0645 (active)
same,normalized growth,"locus YHR030C, strain SLT2, hits give low values",0.0665 (active) and 0.09 (active)
same,normalized growth,"locus YHR079C, strain IRE1 (second series), hits give low values",0.488 (active)
same,normalized growth,"locus YHR079C, strain IRE1, hits give low values",0.107 (active)
same,normalized growth,"locus YHR094C, strain hxt1, hits give low values",0.87 (active)
same,normalized growth,"locus YHR129C, strain ARP1, hits give low values",0.173 (active)
same,normalized growth,"locus YHR142W, strain chs7, hits give low values",0.064 (active)
same,normalized growth,"locus YHR200W, strain rpn10, hits give low values",0.577 (active)
same,normalized growth,"locus YIL066C, strain RNR3, hits give low values",0.116 (active)
same,normalized growth,"locus YIL073C, strain SPO22, hits give low values",0.182 (active)
same,normalized growth,"locus YIL125W, strain kgd1, hits give low values",0.405 (active)
same,normalized growth,"locus YIR030C, strain dcg1, hits give low values",0.762 (active)
same,normalized growth,"locus YJL092W, strain hpr5, hits give low values",0.0838 (active)
same,normalized growth,"locus YJL095W, strain BCK1 (second series), hits give low values",0.0552 (active)
same,normalized growth,"locus YJL095W, strain BCK1, hits give low values",0.0671 (active) and 0.102 (active)
same,normalized growth,"locus YJL115W, strain asf1, hits give low values",0.113 (active)
same,normalized growth,"locus YJL129C, strain trk1, hits give low values",0.0774 (active)
same,normalized growth,"locus YJL134W, strain LCB3, hits give low values",0.308 (active)
same,normalized growth,"locus YJL154C, strain vps35, hits give low values",0.0618 (active)
same,normalized growth,"locus YJL164C, strain tpk1, hits give low values",0.0542 (active)
same,normalized growth,"locus YJL166W, strain qcr8, hits give low values",0.057 (active)
same,normalized growth,"locus YJL168C, strain set2, hits give low values",0.992
same,normalized growth,"locus YJL187C, strain SWE1 (second series), hits give low values",0.193 (active)
same,normalized growth,"locus YJL187C, strain SWE1, hits give low values",0.06 (active)
same,normalized growth,"locus YJR043C, strain POL32, hits give low values",0.107 (active)
same,normalized growth,"locus YJR066W, strain TOR1, hits give low values",-0.000468 (active)
